Bioassay records (PubChem)
Cruzain inh Det – blocks cruzain activity in presence of Triton detergent. Potency, µM, most hits filed as inhibitors. purified cruzain, Z-FR-AMC fluorescence, 0.01% Triton. P25779. 200,000 compounds, 0.43% hits. AID 1478; further: nearly all actives have a fitted effect of over 40% in size
Target sequence (P25779 123-467 limits assumed): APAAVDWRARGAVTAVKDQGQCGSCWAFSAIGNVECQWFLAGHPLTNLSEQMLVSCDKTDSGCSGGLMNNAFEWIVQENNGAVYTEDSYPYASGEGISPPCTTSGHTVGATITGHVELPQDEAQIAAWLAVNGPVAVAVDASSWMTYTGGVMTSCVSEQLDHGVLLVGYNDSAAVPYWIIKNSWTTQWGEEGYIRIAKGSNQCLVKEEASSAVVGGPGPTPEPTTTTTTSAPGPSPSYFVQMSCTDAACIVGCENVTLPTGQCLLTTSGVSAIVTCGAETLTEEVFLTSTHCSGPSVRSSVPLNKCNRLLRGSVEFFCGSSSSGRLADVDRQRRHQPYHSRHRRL
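Read-out: AMC fluorescence (360 nm excitation, 450 nm emission), four reads over 2 min, first-to-third difference used. Conditions: cruzain 1.5 nM, Z-FR-AMC 2 uM, pH 5.5 acetate, 5 mM DTT, 0.01% Triton X-100.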
Cruzain inh noDet – inhibitors of Trypanosoma cruzi cruzain without detergent; P25779; purified cruzain, Z-FR-AMC fluorescence, no detergent; Potency, µM, actives largely listed as inhibitors; 200,000 compounds, 2.3% hits; further: nearly all actives have a fitted effect of over 40% in size
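Detergent-free condition (0.00005% Triton X-100) in acetate buffer pH 5.5 with DTT. 1.5 nM enzyme and compound were pre-mixed 15 min, then 2 uM Z-FR-AMC substrate added; reaction progress from fluorescence change between first and third reads (60 s).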
Of the large screens only hits and unclear results are named; the others gave an inactive call. An excerpt weighted towards active compounds, which were near 2.6% of everything screened. The call rests on the fitted dose curve; in most records, active means well fitted curve in the direction sought with a large enough effect; inconclusive means small, poorly fitted or top-dose-only effect, or another doubt; inactive means no such curve, though single readings can be large; an effect the other way counts as inactive or inconclusive.

O=S(=O)(c1ccc(-c2csc(Nc3ccc(Br)cc3)n2)cc1)N1CCCC1	Cruzain inh noDet 31.6µM
CN(Cc1ccccc1)c1ncnc2c1nnn2C	none
COc1ccc(NC(=O)c2ccc3c(=O)n(Cc4ccco4)c(=S)[nH]c3c2)c(OC)c1	Cruzain inh noDet inconclusive
CS(=O)(=O)c1ccc(/C=N\NC(N)=S)cc1	none
CCOC(=O)c1c(C)c(-c2ccccc2)n(CC(=O)NCCc2cccc(C)c2)c1C	none
CCn1cnc2scc(-c3ccccc3)c2c1=O	none
NC(=O)C[C@@H](N)c1nn[nH]n1	none
COc1ccc2nc(/C(C#N)=C\c3ccc(Oc4ccc([N+](=O)[O-])cn4)cc3)[nH]c2c1	Cruzain inh noDet 25.1µM
CC(C)C(=O)Nc1nnc(SCc2cc(=O)n3ccccc3n2)s1	none
Cc1ccc(C(=O)COC(=O)c2ccccc2NC(=O)c2ccccc2)cc1[N+](=O)[O-]	Cruzain inh noDet inconclusive
O=C(NCCN1C(=O)S/C(=C\c2ccc(Cl)cc2)C1=O)c1ccc(F)c(S(=O)(=O)N2CCOCC2)c1	Cruzain inh noDet inconclusive
Cc1ccc(-c2nnn(CC(=O)N(c3ccccc3)C(C(=O)NC(C)(C)C)c3cccs3)n2)o1 (stereo not given)	Cruzain inh noDet 6.3µM
N#C/C(=C\Nc1ccc2c(c1)OCCO2)c1nc(-c2ccccc2)cs1	Cruzain inh noDet inconclusive
COc1ccc(/C=c2\sc3nc(-c4ccccc4)c(-c4ccccc4)n3c2=O)cc1OC	Cruzain inh noDet inconclusive
O=C(COC(=O)c1ccc(Cl)c(S(=O)(=O)N2CCN(c3ccc(F)cc3)CC2)c1)Nc1cccc(Cl)c1	Cruzain inh noDet 13µM
COc1cccc(/C=N/NC(N)=S)c1OCc1ccccc1Cl	Cruzain inh noDet inconclusive
COc1ccc(CCNC(=O)c2ccc3c(c2)CCN3S(=O)(=O)c2ccc(C)cc2)cc1OC	Cruzain inh noDet inconclusive
COc1ccc(CNC(=O)c2cccs2)cc1	none
COCCNc1nc2c(S(=O)(=O)c3ccccc3)nnn2c2ccc(Cl)cc12	none
Brc1cc2c(cc1/C=N/Nc1nc3ccccc3s1)OCO2	Cruzain inh noDet 20µM
CCN1CCN(C(=O)Cn2ncc3c4ccccc4n(Cc4c(C)cc(C)cc4C)c3c2=O)CC1	none
COc1ccc(/C=c2/sc3nc(-c4ccccc4)c(-c4ccccc4)n3c2=O)cc1	Cruzain inh noDet 6.3µM
O=C(COc1ccc2ccccc2c1)Nc1cccc(C(=O)Nc2ccccc2C(=O)O)c1	Cruzain inh Det 31.6µM, Cruzain inh noDet inconclusive
CCOC(=O)CNC(=O)O[C@@H]1C(=O)c2cc(OC)ccc2O[C@H]1c1cccc(OC)c1	none
CC1CCN(c2nnc(-n3cccc3CNc3cccc(F)c3)s2)CC1	none
O=C(CSC(=S)N1CCCCC1)Nc1nc(-c2ccccc2)c(-c2ccccc2)o1	Cruzain inh noDet inconclusive
O=C(COC(=O)CCC1CCCC1)Nc1nc2c(F)c(F)c(F)cc2s1	Cruzain inh noDet 10µM
CCOC(=O)c1c(NC(=S)Nc2ccc(Cl)cc2)sc(C)c1C	Cruzain inh noDet 3.98µM
CCOc1cccc(C2c3[nH]c4ccccc4c3CCN2C(=O)CSCc2ccc(F)cc2)c1 (stereo not given)	none
COc1ccc(CNS(=O)(=O)c2ccc(N3CCCCS3(=O)=O)cc2)cc1	none
COc1ccc(-c2nc3ccc(C(=O)NCc4ccccc4)cc3nc2-c2ccc(OC)cc2)cc1	none
COc1ccc(-c2cc(C(F)(F)F)nc(N3CCN(C)CC3)n2)cc1	none
Oc1c(C=C2N=c3ccccc3=N2)sc(=S)n1-c1ccc(F)cc1	Cruzain inh noDet 20µM
O=C1CSC(c2cn(-c3ccccc3)nc2-c2cc3ccccc3oc2=O)N1Cc1ccco1 (stereo not given)	Cruzain inh Det 28µM, Cruzain inh noDet inconclusive
Cc1cccc(NCCC(=O)c2ccc(Br)cc2)c1	none
CCOC(=O)c1c(NC(=O)c2ccccc2)sc2c(O)c(CN(CC)CC)ccc12	Cruzain inh noDet 15.8µM
Cc1ccc(NC(=O)COC(=O)CNC(=O)c2ccc3ccccc3c2)c([N+](=O)[O-])c1	Cruzain inh Det 7.08µM, Cruzain inh noDet 3.16µM
COc1ccc(/C=C2/SC(=S)N(n3c(C)ccc3C)C2=O)cc1	Cruzain inh noDet 25.1µM
CCOC(=O)c1ccc(-c2ccc(C3Nc4ccccc4C(=O)N3O)o2)cc1 (stereo not given)	Cruzain inh noDet inconclusive
COc1ccc(NCc2ccccc2-c2nnc(-c3ccccc3)o2)cc1Cl	none
CCCc1[nH]nc2c1C(c1cc(OC)cc(OC)c1)C(C#N)=C(N)O2 (stereo not given)	none
CCc1cccc(NS(=O)(=O)c2cc(-c3cnc(C)o3)ccc2OC)c1	none
Cc1ccc(/C(C#N)=C/c2cccc([N+](=O)[O-])c2)cc1	none
CCOc1ccc(CCNC(=O)c2ccc(CS(=O)(=O)Cc3ccccc3Cl)o2)cc1OCC	none
COc1ccc(CNC(=O)CC2N=C3c4ccccc4N=C(SCC(=O)Nc4ccc(C(C)C)cc4)N3C2=O)cc1 (stereo not given)	Cruzain inh noDet inconclusive
O=C1c2ccccc2C(O)(O)[C@@]1(O)[C@]1(O)C(=O)c2ccccc2C1(O)O	none
CCC(C)(C)C1CCc2c(sc(NC(=O)C3c4ccccc4Oc4ccccc43)c2C(N)=O)C1 (stereo not given)	none
C=CCC(O)c1ccccc1 (stereo not given)	none
CCN(CC)C(=S)SCC(=O)Nc1nc(-c2ccccc2)c(-c2ccccc2)o1	Cruzain inh noDet 31.6µM
NC1=NC([S][Hg][c]2ccc(N)cc2)c2ncn([C@@H]3O[C@H](CO)[C@@H](O)[C@@H]3O)c2N1 (stereo not given in full)	none
CCc1ccc(NC(=O)C(C)OC(=O)c2ccc(NS(=O)(=O)c3ccc(C)c([N+](=O)[O-])c3)cc2)cc1 (stereo not given)	Cruzain inh noDet 15.8µM
ON=C1CCCCC1	none
Cc1ccc(Cl)cc1N1CCN(C(=O)c2ccc(NC(=O)c3nsc4ccccc34)cc2)CC1	Cruzain inh noDet 7.9µM
CCCc1ccc(C2Sc3ccccc3NC3=C2C(=O)c2ccccc23)cc1 (stereo not given)	Cruzain inh noDet 7.9µM
CC(Oc1ccccc1)C(=O)Nc1ccc(C(=O)OCc2cc(=O)n3ccsc3n2)cc1 (stereo not given)	Cruzain inh noDet inconclusive
c1ccncc1	none
Cc1ccc(C(=O)Nn2c(O)c(C=C3N=c4ccccc4=N3)sc2=S)cc1	none
COc1cccc(NC(=O)C(Sc2nnc(Nc3ccccc3C)s2)c2ccccc2)c1 (stereo not given)	Cruzain inh noDet inconclusive
c1ccc(-c2nnc(-c3ccccn3)nc2NC2CCCCC2)cc1	none
O=C(Nc1sc2c(c1-c1nc3ccccc3[nH]1)CCCC2)C1CCCC1	Cruzain inh noDet 12.6µM
COc1cc(/C=C(/C#N)c2ccc(C)cc2)ccc1Oc1ccc([N+](=O)[O-])cn1	Cruzain inh noDet 25.1µM
COc1ccc(C(c2c(C)[nH]n(C(N)=S)c2=O)C(C#N)C#N)cc1 (stereo not given)	none
CCOC(=O)/C(C)=N/NC(C)=O	none
CCc1nnc(N/N=C/c2c(Cl)cccc2Cl)n1N	none
Cc1cc(NC(=O)c2ccc3nc(-c4ccccc4)c(-c4ccccc4)nc3c2)no1	none
CCSc1nc2c(c(=O)[nH]1)C(c1cccnc1)C(C(=O)OC)=C(C)N2 (stereo not given)	none
O=C(Nc1nc(-c2ccc3c(c2)OCCO3)cs1)c1ccc(S(=O)(=O)N2CCCCC2)cc1	Cruzain inh noDet 13µM
CC(C)(C)C(=O)NCCc1nc2ccccc2n1CCCCOc1ccccc1	none
CC(C)C(=O)NCCc1nc2ccccc2n1CCOc1ccccc1	none
COc1ccc(C)cc1NC(=O)Cn1c(=O)ccc2cc(S(=O)(=O)N3CCC(C)CC3)ccc21	Cruzain inh noDet inconclusive
CCOC(=O)C1CCN(C(=O)c2ccc(OC)cc2OC)CC1	none
Cc1ccc(-c2ccc(C(=O)NCc3ccc(Cl)cc3)o2)c2ccccc12	Cruzain inh Det inconclusive, Cruzain inh noDet 25.1µM
